Measured values reported in PubChem BioAssay AID1578 (Sanford-Burnham Center for Chemical Genomics, 2009).
Hit rate of the full screen: of about 290,000 compounds, about 3,000 (1%) were called active. No stated cut-off is given here; in the data, active means inhibition mostly above about 36% (no sharp cut-off); inactive means mostly below about 34%. The sample as a whole holds a higher share of actives than the screen did.

Test: NOD1 signaling inhibitors, primary screen, cell-based, luminescence, uHTS (AID 1578);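 further: HEK-293T reporter cells stimulated with the NOD1 agonist gamma-tri-DAP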
Conditions: NOD1-driven NF-kB luciferase reporter cells, at 4 µM, active compounds read high

inhibition, active:
CCN(CC)c1ncnc2ccc(Br)cc12 67.5%
Cc1cc(C2=NNC(=NC3CC3)SC2)c(C)n1Cc1ccco1 90.4%
Cc1cccc(NC(=O)c2ccc(C(=O)Nc3cccc(C)c3)nc2)c1 62.8%
C(=N\Nc1nc2ccccc2[nH]1)/c1ccccn1 59.4%
CCCC(=O)NC(C)c1nc2ccccc2n1C (stereo not drawn) 36.2%

inhibition, inactive:
O=C(NCCc1csc(-c2ccccc2)n1)c1c(F)cccc1F -19.1%
Cc1cc(C)c(C#N)c(SCC(=O)c2cccs2)n1 -63.4%
COc1ccccc1P(=O)(Cc1ccccc1[N+](=O)[O-])c1ccccc1 (stereo not drawn) -7.4%
c1ccc(-c2ccc(-c3ccccn3)nn2)nc1 27.1%
CS(=O)(=O)c1ccc2nc(NC(=O)c3cccc(Cl)c3)sc2c1 -1.3%
Cn1nccc1C(=O)N1CCN(c2cccc(C(F)(F)F)c2)CC1 -2.5%
Cc1cccc(CSc2ncnc3nc[nH]c23)c1 -13.3%
Cc1ccc(-c2nc(=S)c3c(n2CCN2CCOCC2)CC(C)(C)OC3)cc1 -25.9%
Cc1cc(C)cc(NC(=O)C2CCN(S(=O)(=O)c3ccc4c(c3)NC(=O)C(C)S4)CC2)c1 (stereo not drawn) -10.4%
CCN(CC)C(=O)Oc1ccc2ccccc2c1Br -53.4%
CCOc1c(Cl)cc(CNc2nnnn2C)cc1OC -41.1%
OCc1nnn(-c2ccccc2)c1CO -4.1%
Cc1ccc(CCCOC(=O)CN2CCCCC2)cc1 -29.9%
COc1ccc(C2c3cc(OC)c(OC)cc3CCN2C(=O)c2ccccc2)cc1OC (stereo not drawn) -31.9%
CCN(CC(=O)Nc1ccc2c(c1)OCCO2)S(=O)(=O)c1ccccc1 -42.6%
CCOCCCNc1ncnc2c1[nH]c1ccccc12 19.9%
CCn1cc(Br)c(C(=O)Nc2sc3c(c2C(N)=O)CCCC3)n1 -18.1%
COc1cccc(/C=N/Nc2nc(N3CCCC3)nc(N3CCCC3)n2)c1O 29.2%
COc1ccc(Cc2nnc(NC(=O)c3cccc(F)c3)s2)cc1OC -8%
COC(=O)c1ccc(Cl)c(NC(=O)c2ccc(-c3ccccc3)cc2)c1 6%
COc1ccc(S(=O)(=O)N(C)CC(=O)N2CCCC2)cc1OC -5.3%
O=C1c2ccccc2C(=O)C12OC2c1ccc(Cl)cc1Cl (stereo not drawn) 36.6%
CC(=O)c1cccc(NC(=O)c2cnn3ccccc23)c1 -1%
CC(c1ccccc1)n1c(N2CCNCC2)nc2c1c(=O)[nH]c(=O)n2C (stereo not drawn) -36.1%
CC(=O)N1CCOc2cc(S(=O)(=O)N3CCN(c4ccccc4)CC3)c(Cl)cc21 -30.8%
O=C(CC1NCCNC1=O)Nc1ccccc1 (stereo not drawn) -14.1%
Cc1ccc(NC(=O)CN(C)CC(=O)Nc2c(C)cccc2C)c(Br)c1 -5.8%
COc1ccc(OC(C)C(=O)N2CCCc3ccccc32)cc1 (stereo not drawn) -45.6%
Cc1ccc(NC(=S)N(Cc2ccc(Br)cc2)Cc2ccc(C(=O)O)cc2)cc1C -22.8%
Cc1cccc(NC(=S)NC(=O)c2oc3ccccc3c2C)n1 -35.5%
O=C(/C=C/c1ccccc1)NCCc1ccc2c(c1)OCCO2 -27.8%
Cc1ccc(C(NC(=O)N2CCOCC2)=C(Cl)Cl)cc1F 32.1%
Cc1cc(C(=O)COC(=O)c2ccc(O)cc2)c(C)n1CC1COc2ccccc2O1 (stereo not drawn) -9.9%
N#Cc1ccc(OCC(O)CS(=O)(=O)c2ccccc2)cc1 (stereo not drawn) -22.8%
Cc1csc2ncnc(NCCc3ccccn3)c12 37%
CCOC(=O)/C(C#N)=N/Nc1c(S(=O)(=O)Cc2ccco2)csc1C(=O)OC -12.9%
Cc1nc(SCc2ccc(O)c([N+](=O)[O-])c2)c([N+](=O)[O-])[nH]1 -13.5%
COc1cc(NC(=O)[C@H](C)NC(=O)N2CCn3c2nc2ccccc23)cc(OC)c1 5.6%
CC(=O)Nc1ccc(C(=O)c2ccccc2)cc1 -1%
COc1cc(/C=C2/C(=O)NN(c3ccc(Cl)c(Cl)c3)C2=O)cc([N+](=O)[O-])c1O 14.3%
Cc1ccc(C(=O)NNC2=Nc3cccc4cccc2c34)cc1 34%
CCN1CCCC1CNC(=O)c1ccc(CS(=O)(=O)c2ccccc2C)o1 (stereo not drawn) 4.8%
Cc1cc(C)c(S(=O)(=O)c2ccccc2)c(N2CCOCC2)n1 -15.6%
Cc1sc2ncnc(N3CCN(Cc4ccccc4)CC3)c2c1-c1ccccc1 43.2%
Cc1ccc(-n2c(-c3ccncc3)n[nH]c2=S)cc1C -5.7%
CC(NC(=O)c1cc(COc2ccc3ncccc3c2)on1)c1ccc(F)cc1 (stereo not drawn) 7.2%
O=C(N1CCN(c2ccccn2)CC1)C(Cl)(Cl)Cl 32.8%
COc1ccc(NC(=S)Nc2ccc(N)c([N+](=O)[O-])c2)cc1 -69.8%
CC(Oc1ccccc1)C(=O)N=Nc1c(O)[nH]c2ccc(Br)cc12 (stereo not drawn) -9.4%
CCN1C(=O)CSc2ccc(C(=O)NCc3ccco3)cc21 -21.5%
Cc1cccc(C)c1NC(=O)CCCN1C(=O)C(c2ccccc2)Oc2cccnc21 (stereo not drawn) -12.2%
O=C(NCc1cn2ccccc2n1)c1ccccc1 -22.2%
Cc1ccc(N2CCC(N3CCN(C4CCCCC4)C(CCO)C3)CC2)cc1 (stereo not drawn) -17.5%
